# Test results taken from article PMC6919601, “Identification of Plasmodium dipeptidyl aminopeptidase allosteric inhibitors by high throughput screening” (PLoS ONE, 2019).
# Among all 110,000 compounds or so, about 230 (0.21%) showed an effect of 50% or more. Shown is part of a subset that was picked to be rich in strong results.
# Molecular target: DPAP1 (Plasmodium falciparum, UniProt Q8IIJ9)
# Assay: primary screen, percent inhibition; read by cleavage of a fluorogenic dipeptide substrate; higher = more effect of the substance
# Parameters: species or system P. falciparum D10 trophozoite lysates; single well
# 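Further: 30 min substrate incubation versus DMSO and 10 µM JCP410 controls.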
# Sequence of DPAP1 (Q8IIJ9 whole entry, looked up): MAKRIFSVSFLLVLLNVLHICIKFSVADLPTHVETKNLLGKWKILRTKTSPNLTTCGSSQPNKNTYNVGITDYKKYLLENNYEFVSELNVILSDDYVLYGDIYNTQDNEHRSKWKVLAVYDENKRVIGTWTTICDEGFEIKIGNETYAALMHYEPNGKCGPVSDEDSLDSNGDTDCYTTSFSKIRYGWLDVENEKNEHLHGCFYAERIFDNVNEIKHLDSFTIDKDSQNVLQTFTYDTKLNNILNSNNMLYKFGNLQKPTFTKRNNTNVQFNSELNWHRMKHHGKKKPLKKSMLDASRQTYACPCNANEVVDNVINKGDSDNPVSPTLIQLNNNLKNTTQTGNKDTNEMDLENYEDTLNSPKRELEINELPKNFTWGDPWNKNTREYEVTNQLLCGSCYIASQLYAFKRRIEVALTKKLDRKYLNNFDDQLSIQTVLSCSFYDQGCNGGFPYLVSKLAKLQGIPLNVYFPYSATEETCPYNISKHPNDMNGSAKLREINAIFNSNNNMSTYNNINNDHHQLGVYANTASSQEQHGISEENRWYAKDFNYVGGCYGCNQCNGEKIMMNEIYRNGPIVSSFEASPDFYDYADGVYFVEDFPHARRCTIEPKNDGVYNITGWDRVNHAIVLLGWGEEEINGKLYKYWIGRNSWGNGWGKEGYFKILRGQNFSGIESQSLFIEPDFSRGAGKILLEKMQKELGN
row,Compound,% Inhibition @ 10 uM
1,COc1ccc(-c2ccc(C(=O)N3CCOCC3)cc2)cc1,85.3%
2,COc1ccc(Br)cc1C1CC(=O)N2CN(Cc3ccccc3)CSC2=C1C#N (centres unmarked),60.8%
3,CCn1c2ccc(OC)cc2c2nnc(S)nc21,79.3%
4,CCSc1nc(N)c(C#N)c(CC)c1C#N,23.3%
5,CC(c1ccccc1)N1CSC2=C(C#N)C(c3ccc(Cl)cc3)CC(=O)N2C1 (centres unmarked),73.1%
6,CC(=O)C1=C(C)OC(N)=C(C#N)C1c1cc2c(cc1[N+](=O)[O-])OCO2 (centres unmarked),-1.29%
7,CCN(C(=O)CCc1ccccc1)c1nc(-c2ccccc2)cs1,-0.426%
8,COc1ccc(Cl)cc1N(CC(=O)Nc1ccc(C(C)C)cc1)S(C)(=O)=O,0.324%
9,Cn1cnc(S(=O)(=O)Nc2nnc(S)s2)c1,95.5%
10,CC(C)OCCCNC(=O)c1nn(C)c2c1COc1ccccc1-2,-1.72%
11,N#CC1=C(N)SC(N)=C(C#N)C1c1cccs1,40.6%
12,COc1ccccc1-n1c(CNC(=O)c2cccc(C)c2)nnc1SCC(=O)Nc1nccs1,2.12%
13,c1ccc(C(CCNC2CN3CCC2CC3)c2ccccc2)cc1 (centres unmarked),-0.0908%
14,CCOc1ccc(C2c3c(-c4ccccc4O)n[nH]c3C(=O)N2Cc2ccco2)cc1OC (centres unmarked),0.366%
15,N#CC1=C(N)SC(N)=C(C#N)C1c1ccccc1,70.9%
16,O=C(Nc1cccc(Cl)c1)N1CCC(Cc2ccccc2)CC1,0.727%
17,CC(C)OCCCNC(=O)c1noc2c1COc1ccccc1-2,58.6%
18,Cc1onc(-c2ccccc2Cl)c1C(=O)NCc1ccc2c(c1)OCO2,-6.92%
19,CCOc1cc(-c2c(C)c(C)nc(N)c2C#N)ccc1O,-1.79%
20,COc1ccc(NC(=O)C2=C(C)NC(=O)NC2c2ccc(OC)cc2)cc1 (centres unmarked),9.5%
21,Cc1ccc(-c2nnc(SCC(=O)N3CCC(C)CC3)o2)cc1C,1.3%
22,CCOc1ccc2c(=O)c(Oc3ccccc3)c(C(F)(F)F)oc2c1,-4.21%

row,Compound,% Inhibition @ 10 uM
1,Cc1cc(C)c2c(=O)n(CC(=O)NCc3ccccc3Cl)sc2n1,83.7%
2,COc1ccccc1CNC(=O)c1c2c(nn1C)-c1ccccc1SC2,8.62%
3,O=C1CC(c2ccccc2)NC(=O)N1 (centres unmarked),-2.86%
4,N#Cc1c(-c2cccs2)cc(-c2ccccc2)nc1S,20.6%
5,N#Cc1cc2c(N)c(C(=O)c3ccc(Br)cc3)sc2nc1N,2.7%
6,N#CC1=C(N)SC(N)=C(C#N)C1c1ccc(Cl)cc1,50.8%
7,COc1ccc(-c2coc3cc(OC)ccc3c2=O)c(O)c1,62.1%
8,CC(C)(C)c1cc(-c2ccco2)c(C#N)c(S)n1,20.6%
9,O=C(c1nc2ccccc2s1)c1conc1C(=O)c1cccs1,4.03%
10,N#CC1=C2SCN(Cc3ccco3)CN2C(=O)CC1c1cccc2ccccc12 (centres unmarked),45.5%
11,Cc1oc2ncnc(N3CCOCC3)c2c1C(=O)N(C)Cc1ccco1,4.76%
12,N=c1n(CCOc2ccccc2)c2ccccc2n1CCN1CCOCC1,-6.25%
13,CCOC(=O)c1cnn(C(C)(C)C)c1C1CCN(C(=O)OC(C)(C)C)CC1,-2.83%
14,Cc1cc(C)c(S(=O)(=O)N2CCCc3ccccc32)c(C)c1,1.83%
15,COc1ccc(CN2CCN(Cc3cccc(F)c3)CC2)c(OC)c1OC,5.99%
16,Nn1c(S)nnc1-c1ccccc1,1.63%
17,O=[N+]([O-])c1ccc(CSc2ccc(Cl)cc2)cc1,2.22%
18,CCOc1ccc(C(=O)CCNC(C(=O)O)C(C)CC)cc1 (centres unmarked),71%
19,CCCCCCc1c(O)nc(S)nc1O,22.8%
20,CCc1ccc(C2CC(=O)N3CN(Cc4ccccc4)CSC3=C2C#N)cc1 (centres unmarked),39.2%
21,C(=C\c1ccccc1)/CN1CCN(C2CCN(CCc3ccccc3)CC2)CC1,97.7%
22,CCCCNC(=O)c1cc(-c2ccc(F)cc2)on1,4.5%

row,Compound,% Inhibition @ 10 uM
1,CCOc1ccc(S(=O)(=O)N2CCSC2c2ccc(OC)c(OC)c2)cc1 (centres unmarked),25.4%
2,CC(=O)c1cccc(NC(=O)c2ccc(N(C)S(=O)(=O)c3ccc(C)cc3)cc2)c1,5.24%
3,Cc1ccc(-c2csc(N)n2)cc1,20.7%
4,CC(Sc1nc(-c2ccccc2)c(-c2ccccc2)[nH]1)C(=O)O (centres unmarked),-3.04%
5,O=C(NCc1ccc2c(c1)OCO2)c1noc2c1COc1ccccc1-2,73.5%
6,c1ccc(-c2csc(NCc3ccco3)n2)cc1,-0.178%
7,Cn1nc(C(=O)NCCc2ccccc2)c2c1-c1ccccc1SC2,-0.495%
8,COc1ccc(C(=O)CC(=O)c2ccc(OC)c(OC)c2)c(O)c1,4.74%
9,CS(=O)(=O)c1sc2nc(-c3ccc(Br)cc3)cc(-c3ccccc3)c2c1N,-1.93%
10,Cc1cc(C)c2oc(C(=O)Nc3nnc(C)s3)cc(=O)c2c1,-3.24%
11,COc1cc(-c2nnc3sc(/C=C/c4ccco4)nn23)cc(OC)c1OC,6.01%
12,Cn1c2ccccc2c2cnn(CC(=O)N3CCN(c4ncccn4)CC3)c(=O)c21,53.7%
13,CCCCSc1nnc2c(n1)[nH]c1ccccc12,2.86%
14,Cc1ccc(C2CC(=O)N3CN(C4CCCCC4)CSC3=C2C#N)cc1 (centres unmarked),25.9%
15,CCc1ccc(C2C3=C(O)CCCC3=NC(C)=C2C(=O)Nc2ccc(F)cc2)cc1 (centres unmarked),4.11%
16,COc1ccc(-c2cc(-c3ccc(OC)cc3)c3c(N)c(C(N)=O)sc3n2)cc1,19.8%
17,O=C(CCNS(=O)(=O)c1ccc2nc(O)ccc2c1)NC1CCCc2ccccc21 (centres unmarked),-2.26%
18,COc1ccccc1CNC(=O)Nc1cn(CC(C)C)c(=O)c2ccccc12,-4.21%
19,COc1ccc2c(c1)CCC1C2=NN(/C(C)=C/C(C)=O)C1c1ccc([N+](=O)[O-])cc1 (centres unmarked),4.54%
20,CCS(=O)(=O)N1CCC(C(=O)NCc2ccc(F)cc2Cl)CC1,-6.75%
21,Cc1ccc2c(c1)-c1onc(C(=O)NCCC(C)C)c1CO2,1.14%
